# Bioassay records deposited in PubChem by National Center for Advancing Translational Sciences (NCATS).
# LmPK inh – LmPK (Leishmania mexicana) enzyme inhibition | Q27686 | purified LmPK, Kinase-Glo ATP luminescence, 1 h | Potency, µM (titrated, usually from 57.5 µM), inactives show at the top dose activity change, negative = inhibition, hits mostly inhibitors | 0.37% of 290,000 active | AID 1721; note: potency is the fitted concentration of half-maximal effect; % is set by controls: 0 for no effect and ±100 for the full control effect
#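 Purified LmPK (0.1 nM) converted ADP (0.1 mM) to ATP with PEP (0.5 mM) in imidazole buffer pH 7.2 with KCl and MgCl2, 1 h at room temperature. ATP was read by Kinase-Glo luminescence; data normalized to uninhibited and no-enzyme controls.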
# Tb PYK inh – blocks Trypanosoma brucei pyruvate kinase | TbPYK enzyme, Kinase-Glo Plus ATP luminescence, 45 min | Potency, µM (titrated, usually from 76.8 µM), for inactives: top-dose activity, negative = inhibition, usual class: inhibitors | 0.12% of 410,000 active; note: potency is the fitted concentration of half-maximal effect; % is set by controls: 0 for no effect and ±100 for the full control effect; nearly all actives have a fitted effect of over 50% in size
#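 TbPYK + substrate in 50 mM TEA pH 7.2, 100 mM KCl, 10 mM MgCl2, 0.05% BSA, 0.01% Tween-20; cpd pinned; ADP 130 uM final; 45 min RT; Kinase-Glo Plus 10 min; luminescence endpoint.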
# Giardia FBPA inh – blocks Giardia fructose-bisphosphate aldolase activity; purified Giardia FBPA; Potency, µM (series often up to 59.6 µM), without a hit: at the top dose activity, negative = inhibition, most hits filed as inhibitors; 0.71% of 290,000 active; note: potency is the fitted concentration of half-maximal effect; % is set by controls: 0 for no effect and ±100 for the full control effect; nearly all actives have a fitted effect of over 55% in size
# Target sequence (A8B2U2 whole entry, looked up): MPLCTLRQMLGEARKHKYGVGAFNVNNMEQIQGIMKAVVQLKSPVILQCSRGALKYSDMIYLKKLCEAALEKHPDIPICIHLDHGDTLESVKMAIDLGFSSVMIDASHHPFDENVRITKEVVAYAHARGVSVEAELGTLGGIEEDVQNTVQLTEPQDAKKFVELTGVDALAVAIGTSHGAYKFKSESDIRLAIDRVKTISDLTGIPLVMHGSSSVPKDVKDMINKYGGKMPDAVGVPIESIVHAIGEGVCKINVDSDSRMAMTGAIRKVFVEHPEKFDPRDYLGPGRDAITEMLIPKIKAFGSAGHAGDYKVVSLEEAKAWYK
#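 40 nM FBPA preincubated 10 min at RT with compound (up to 57.5 uM final), then substrate plus GAPDH/TPI/NAD/arsenate coupling and diaphorase/resazurin added. Fluorescence read after 20 min at RT, 525/598 nm.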
# RE007 growth inh – less growth of the S. pombe RE007 Vpr strain | S. pombe RE007 Vpr strain, BacTiter-Glo ATP luminescence, 24 h | Potency, µM (highest dose often 92.2 µM), for inactives: top-dose activity change, negative = less growth, usual class: inhibitors | 0.21% of 360,000 active; active = well fitted falling curve with a large enough effect; inconclusive = small, poorly fitted or top-dose-only effect; inactive = no such curve, though single readings can be large or run the other way; note: potency is the fitted concentration of half-maximal effect; % is set by controls: 0 for no effect and ±100 for the full control effect; nearly all actives have a fitted effect of over 50% in size
#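 Fission yeast RE007 carrying one integrated HIV-1 vpr copy, seeded at OD 0.01 in PMG+AL medium with 23 nL pinned compound. Grown 24 h at 30 degrees; viability read by BacTiter-Glo luminescence after 5 min.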
# LmPK confirm – Confirms inhibition of Leishmania mexicana pyruvate kinase | shares compounds with LmPK inh | purified LmPK, Kinase-Glo ATP luminescence, 1 h | Potency, µM (doses to about 57.5 µM), for inactives: at the top dose activity change, negative = inhibition, usual class: inhibitors | 40% of 150 active;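 active = compounds giving a full or partial concentration-response curve, as inhibitors or activators; inconclusive = weak, top-dose-only or unclear curve responses; inactive = no response at any tested dose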
# Active calls of the source: *; u = inconclusive; x = no result shown; [ ] = another dose, or the depositor's remark. Compounds with a hit are over-represented: about 0.95% of the library has one in this group of screens. Unless noted, calls come from the whole dose curve; as a rule, active = well fitted curve in the direction sought with a large enough effect; inconclusive = small, poorly fitted or top-dose-only effect, or another doubt; inactive = no such curve, though single readings can be large; an effect the other way counts as inactive or inconclusive.
SMILES,LmPK inh,Tb PYK inh,Giardia FBPA inh,RE007 growth inh,LmPK confirm
Oc1ccc(O)c2c1C1c3ccccc3C2c2ccccc21,2.2µM*,x,2%,x,-8%
Cc1ccc(Nc2nc(=O)c3cccnc3s2)cc1,-5%,11%,-25%,-5%,x
CC1(C(=O)O)CCN1C(=O)c1ccccc1F (stereo unspecified),x,9%,x,-2%,x
Cc1ccc(-n2[nH]c(C)c(/C=N/c3ccccn3)c2=O)cc1,-20%,3%,-4%,u,u
CN(Cc1ccon1)Cc1cn(C)nc1-c1ccc2c(c1)OCCO2,6%,-1%,-1%,-12%,-5%
CCOC(=O)C1=C[C@@H](C2CCCCC2)N(S(=O)(=O)c2ccc([N+](=O)[O-])cc2)[C@H]1c1ccccc1,x,0%,x,-7%,x
COc1cc(/C=N/N2C(C)CCCC2C)cc(OC)c1O (stereo unspecified),2µM*,-5%,-4%,4%,u
C=CCN1CCN(C(=O)c2cc3c(s2)CCC(CC)C3)CC1 (stereo unspecified),-5%,1%,8%,-3%,x
COC(=O)CCSC(=S)N1CCOCC1,-2%,-1%,-1%,2%,x
CCOC(=O)c1cnc(-n2[nH]c(C)cc2=O)[nH]c1=O,-9%,-9%,u,-5%,x
Cc1cc(NC(=O)c2ccccc2)ncc1NC(=O)c1ccco1,14µM*,u,u,u,16µM*
CN(C)c1nc2c(c(N)nn2-c2ccc(Cl)cc2)c(=O)o1,0%,-4%,6%,0%,5%
O=[N+]([O-])c1cc2oc3c(c2c(C=NCc2ccccc2)c1O)CCCC3,1µM*,u,u,u,0.82µM*
CC(C)CN=Cc1c(O)c([N+](=O)[O-])cc2oc3c(c12)CCCC3,10µM*,-22%,u,u,u
O=C(c1ccccc1)c1ccc(Oc2ccc([N+](=O)[O-])cc2[N+](=O)[O-])cc1,x,1%,x,-4%,x
Cc1ccccc1-c1nc(-c2ccccn2)no1,2.5µM*,u,5%,u,12µM*
Cn1c(-c2ccc(Br)o2)nc2ccccc21,7.9µM*,u,-11%,u,21µM*
N/C(=N\OC(=O)c1ccc(F)cc1)c1ccc(Br)cc1,-2%,-3%,1%,-28%,x
O=C(c1ccc(C(F)(F)F)cc1)C1CCCN(C(=O)CN2C(=O)CSC2=O)C1 (stereo unspecified),-5%,-6%,-1%,-16%,x
N/C(=N\OC(=O)c1ccccc1)c1ccccn1,4.5µM*,u,1%,u,8.2µM*
COCc1nnc(NC(=O)CS(=O)(=O)c2ccc(C)cc2)s1,4%,1%,-22%,-5%,x
O=C(NCc1ccc(Cl)cc1)c1cc2cccc3c2n1CCS3,x,5%[15.4 µM],x,x,x
Cc1nc(N2CCCCC2)c2sc(=S)n(C)c2n1,-1%,-10%,4%,16%,x
NC(=O)Nc1cc(-c2cccc(F)c2)sc1C(=O)N[C@H]1CCCNC1,x,0%,x,x,x
O=C(/C=C/C#Cc1cccc(NS(=O)(=O)c2ccccc2)c1)NO,x,x,-12%,x,x
SMILES,LmPK inh,Tb PYK inh,Giardia FBPA inh,RE007 growth inh,LmPK confirm
c1c2c(cc3sc(N4CCCCC4)nc13)OCO2,7.1µM*,u,-10%,45µM*,18µM*
COc1cc(Cl)c(C)cc1NC(=O)COC(=O)c1cc[n+]([O-])cc1,2.8µM*,2%,0%,19%,3%
CCOc1ccc(C(=O)O/N=C(\N)c2ccccn2)cc1,u,13µM*,11%,u,6.5µM*
Cc1ccc(C(=O)/C=C/C(=O)c2ccc(C)cc2)cc1,4µM*,u,-1%,-17%,u
O=S(=O)(Nc1ccc(O)c(NS(=O)(=O)c2ccccc2)c1)c1ccccc1,0.45µM*,-28%,x,-1%,4%
Cc1cc(Cl)ccc1OCCSc1nnc(-c2cccs2)o1,x,6%,x,x,x
O=C1c2cccc3c(O)ccc(c23)C(=O)N1c1ccc(Cl)cc1,-1%,-6%,u,34%,x
Cc1c(C(=O)NC(=S)Nc2ccc(NC(=O)c3cccs3)cc2)oc2ccccc12,7.1µM*,-2%,-16%,0%,-13%
Cc1cc(CN(C)Cc2cn(C)nc2-c2ccc(Oc3ccccc3)cc2)on1,-5%,2%,-8%,-5%,4%
O=C(/C=C/Nc1ccc(Oc2ccccc2)cc1)c1ccco1,7.9µM*,u,-13%,-28%,21µM*
COc1ccccc1CCC(=O)Nc1cc(S(=O)(=O)N2CCCCC2)ccc1N1CCN(C)CC1,x,-9%,x,17%,x
COc1ccccc1CNS(=O)(=O)c1cc(C(=O)N(C)Cc2cccnc2)c(Cl)cc1Cl,x,-1%,x,15%,x
COc1ccc(C(=O)N=c2nc3ccccn3s2)cc1,u,-10%,-4%,u,16µM*
COc1ccc(-c2cc3nc(C)n(N)c(=O)c3s2)cc1,2µM*,u,3%,11µM*,2.9µM*
CCOC(=O)C1=C(C)NC(C)=C(C(=O)OC)[C@@H]1c1cccc(Cl)c1Cl,x,x,1%[21.7 µM],x,x
O=c1c2ccccc2nc(-c2ccccc2)n1-c1ccccc1,-1%,3%,6%,10%,x
O=C1C=CC(=Nc2ccc3c(c2)C(=O)c2ccccc2-3)O1,x,-29%,x,u,x
COc1ccc(N=Nc2n(C)c3ccccc3[n+]2C)cc1,1.4µM*,x,u,x,13µM*
CCCNC(=O)Nc1nc(C(N)c2ccc(OC)cc2)cs1 (stereo unspecified),x,-6%,x,-3%,x
COc1ccc(/C=N/NC(N)=S)cc1OC(=O)c1cccc2ccccc12,-1%,-2%,-1%,4%,-1%
COc1ccc2c(c1)C(=O)[C@H](OC(=O)NS(=O)(=O)c1ccc(F)cc1)[C@@H](c1ccc(OC)c(Br)c1)O2,x,x,1%,x,x
Cc1[nH]c2ccc(OCc3ccccc3)cc2c1CCN,5%,1%,-17%,17%,x
Cc1nc(CC(=O)Nc2ccc(N(C)C)cc2)cs1,x,-7%,x,x,x
